Experimental data as given in PubChem BioAssay (NCATS).
Records with an inconclusive call do not appear. Where a call stands in place of a potency, no number is given. Activity calls are given as the source filed them. Calls follow the shape of the dose curve; as a rule, active = well fitted cell-killing curve with a large enough effect; inconclusive = small, poorly fitted or top-dose-only effect; inactive = flat fitted curve, though single readings scatter.

Experiments:
[1] = Cell Viability - LYMP2-025 (AID 976);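 also: series mostly up to about 92 µM; cells exposed to compound for 24 h at 37 °C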
Outline: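 In qHTS format, LYMP2-025 lymphoblastoid cells in complete culture medium received compound for 24 hr; ATP-based CellTiter-Glo signal gave viability, with AC50 derived by Hill equation.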

[2] = Cell Viability - LYMP2-002 (AID 977);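 also: series mostly up to about 92 µM; compound exposure lasted 24 h at 37 °C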
Outline: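 Cytotoxicity is scored as concentration-dependent loss of cellular ATP in a human lymphoblastoid line after 24 hr compound treatment at 37 C. AC50 is obtained by modelling concentration-response data with the Hill equation.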

[3] = Cell Viability - LYMP2-006 (AID 978);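 also: series mostly up to about 92 µM; cells exposed to compound for 24 hours; nearly all actives have a fitted effect of over 60% in size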
Outline: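 Cells are seeded at 2500 per well and rested 5 hr at 37 C. Compounds are added across a concentration series for 24 hr at 37 C, after which ATP is quantified by luciferase luminescence.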

[4] = Cell Viability - LYMP2-008 (AID 980);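 also: cells exposed to compound for 24 h at 37 °C; nearly all actives have a fitted effect of over 60% in size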
Outline: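 Acute cytotoxicity is scored as concentration-dependent loss of cellular ATP in a human lymphoblastoid line after 24 hr treatment at 37 C. ATP is quantified by luciferase luminescence.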

[5] = Cell Viability - LYMP2-010 (AID 981);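 also: cells exposed to compound for 24 hours at 37 °C; nearly all actives have a fitted effect of over 55% in size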; also: potency is read from the fitted curve at half-maximal effect
Outline: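 Acute toxicity is scored as a concentration-dependent loss of cellular ATP in human lymphoblastoid cells after 24 hr compound exposure in complete medium. Tetraoctylammonium bromide is the positive control.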

[6] = Cell Viability - LYMP2-012 (AID 982);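 also: cellular ATP by luciferase luminescence where a drop means cytotoxicity; cells exposed to compound for one day before reading; nearly all actives have a fitted effect of over 55% in size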
[7] = Cell Viability - LYMP2-014 (AID 983);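 also: series mostly up to about 92 µM; cells exposed to compound for 24 h at 37 °C; nearly all actives have a fitted effect of over 50% in size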
Outline: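 Decrease in intracellular ATP after 24 hr treatment at 37 C, measured by luciferase luminescence, indicated cytotoxicity. Concentration-response data were fitted with the standard Hill equation to give AC50.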

[8] = Cell Viability - LYMP2-016 (AID 984);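 also: cells exposed to compound for 24 hours at 37 °C; nearly all actives have a fitted effect of over 55% in size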
Outline: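 Cells were seeded at 2500 per well and rested 5 hr before a 24 hr compound exposure at 37 C. Viability was then gauged as cellular ATP by luciferase luminescence, with AC50 values fitted to the Hill equation.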

[9] = Cell Viability - LYMP2-018 (AID 985); also: nearly all actives have a fitted effect of over 50% in size
Outline: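 Acute cytotoxicity is scored as a concentration-dependent drop in intracellular ATP after 24 hr exposure of the lymphoblastoid line in complete culture medium, measured by luciferase luminescence. Potency is expressed as AC50 from Hill modelling.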

[10] = Cell Viability - LYMP2-007 (AID 979);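 also: cells exposed to compound for 24 h before reading; nearly all actives have a fitted effect of over 60% in size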
Outline: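 Acute toxicity is scored as a concentration-dependent fall in intracellular ATP in human lymphoblastoid cells treated 24 hr at 37 C, measured by luciferase luminescence; Hill-equation modelling yields AC50.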

| Structure (SMILES) | Potency [1] | Potency [2] | Potency [3] | Potency [4] | Potency [5] | Potency [6] | Potency [7] | Potency [8] | Potency [9] | Potency [10] |
| --- | --- | --- | --- | --- | --- | --- | --- | --- | --- | --- |
| Cc1cc(C)cc(O)c1 | inactive | inactive | inactive | inactive | inactive | inactive | inactive | inactive |  |  |
| Cc1ccc2nc(-c3ccc(N)cc3)sc2c1S(=O)(=O)O | inactive | inactive | inactive | inactive | inactive | inactive | inactive | inactive | inactive |  |
| O=C(O)c1cccc(Cl)c1Cl | inactive | inactive | inactive | inactive | inactive | inactive | inactive | inactive | inactive |  |
| O=Nc1ccc(NO)cc1 | inactive | inactive | inactive | inactive | 50.1 µM (active) |  | inactive |  |  |  |
| CCc1ccccc1 | inactive |  | inactive | inactive | inactive | inactive | inactive | inactive |  | inactive |
| Cc1ccc(CO)cc1 | inactive | inactive | inactive | inactive | inactive | inactive | inactive | inactive | inactive |  |
| O=CNc1ccccc1 | inactive | inactive | inactive | inactive | inactive | inactive | inactive | inactive | inactive |  |
| Clc1cc(Cl)cc(Cl)c1 | inactive | inactive | inactive | inactive | inactive | inactive | inactive | inactive | inactive |  |
| CCOc1cccc(N)c1 | inactive | inactive | inactive | inactive | inactive | inactive | inactive | inactive |  |  |
| Cc1cccc([N+](=O)[O-])c1C(=O)O | inactive | inactive | inactive | inactive | inactive | inactive | inactive | inactive | inactive |  |
| CCC(C)=O | inactive |  | inactive | inactive | inactive | inactive | inactive | inactive |  | inactive |
| CCCCOCCOCCSC#N | inactive | inactive | inactive | inactive | inactive | inactive | inactive | inactive | inactive |  |
| C=C(C)OC(C)=O | inactive | inactive | inactive | inactive | inactive | inactive | inactive | inactive | inactive |  |
| CCNc1cc(O)ccc1C | inactive | inactive | inactive | inactive | inactive | inactive | inactive | inactive | inactive |  |
| O=C(O)c1ccc(Cl)cc1Cl | inactive | inactive | inactive |  | inactive | inactive | inactive | inactive | inactive |  |
| CC(=O)c1ccccn1 | inactive | inactive | inactive | inactive | inactive | inactive | inactive | inactive | inactive |  |
| ICCc1ccccc1 | inactive | inactive | inactive |  |  | inactive | inactive | inactive | inactive |  |
| CCNS(=O)(=O)c1ccc(C)cc1 | inactive | inactive |  | inactive | inactive | inactive | inactive | inactive | inactive | inactive |
| CC(C)Cc1nccs1 | inactive | inactive | inactive | inactive | inactive | inactive | inactive | inactive | inactive |  |

| Structure (SMILES) | Potency [1] | Potency [2] | Potency [3] | Potency [4] | Potency [5] | Potency [6] | Potency [7] | Potency [8] | Potency [9] | Potency [10] |
| --- | --- | --- | --- | --- | --- | --- | --- | --- | --- | --- |
| c1ccc2c(c1)ccc1ncccc12 | inactive | inactive | inactive | inactive | inactive | inactive | inactive | inactive | inactive |  |
| O=Cc1c(Cl)cccc1Cl | inactive | inactive | inactive | inactive | inactive | inactive | inactive | inactive | inactive |  |
| CC1CCC2CC1C2(C)C (stereo not drawn) | inactive | inactive | inactive | inactive | inactive | inactive | inactive | inactive | inactive |  |
| Nc1ccc(Cl)cc1[N+](=O)[O-] | inactive | inactive | inactive | inactive | inactive | inactive | inactive | inactive | inactive |  |
| CCC(=O)/C=C/C1C(C)=CCCC1(C)C (stereo not drawn) | inactive | inactive | inactive | inactive | 50.1 µM (active) |  | inactive | inactive |  |  |
| CCCCC(CC)COC(=O)CCCCC(=O)OCC(CC)CCCC (stereo not drawn) | inactive | inactive | inactive | inactive | inactive | inactive | inactive | inactive | inactive |  |
| COc1ccc(N=[N+]([O-])c2ccc(OC)cc2)cc1 | inactive | inactive | inactive | inactive | inactive | inactive | inactive | inactive | inactive |  |
| COc1ccc(OC)cc1 | inactive | inactive | inactive | inactive | inactive | inactive | inactive | inactive | inactive |  |
| Cc1cccc(C)c1 | inactive | inactive | inactive | inactive | inactive | inactive | inactive | inactive | inactive |  |
| O=C(O)c1c(Cl)cccc1Cl | inactive | inactive | inactive | inactive | inactive | inactive | inactive | inactive | inactive |  |
| C/C(C=O)=C/c1ccccc1 | inactive | inactive | inactive | inactive | inactive | inactive | inactive | inactive | inactive |  |
| C=Cc1ccccn1 | inactive | inactive | inactive | inactive | inactive | inactive | inactive | inactive |  |  |
| C=C(C)C(N)=O | inactive | inactive | inactive | inactive | inactive | inactive | inactive | inactive |  |  |
| Cc1ccc(Cl)cc1N | inactive |  | inactive | inactive | inactive | inactive | inactive | inactive |  | inactive |
| COC(=O)c1ccccc1 | inactive | inactive | inactive | inactive | inactive | inactive | inactive | inactive | inactive |  |
| FC(F)(F)c1cccc(Cl)c1 | inactive | inactive | inactive | inactive | inactive | inactive | inactive | inactive | inactive |  |
| c1ccc(Oc2ccccc2)cc1 | inactive |  | inactive | inactive | inactive | inactive | inactive | inactive | inactive | inactive |
| NC(=S)NNC(N)=S | inactive |  | inactive | inactive | inactive | inactive | inactive | inactive | inactive | inactive |
